The results in this text go back to paper PMC7819943, “Rice protein-binding microarrays: a tool to detect cis-acting elements near promoter regions in rice”.

Whole data set: some 39,000 sequences, median “fluorescence intensity (a.u.)” near 4,300, cut for the highest 2% near 39,000. The entries come from a sample that favours the highest values as a whole.

The assay concerns the target T1, OsSMF1 (Oryza sativa, UniProt Q6ZLB0 1-436).
T1 sequence: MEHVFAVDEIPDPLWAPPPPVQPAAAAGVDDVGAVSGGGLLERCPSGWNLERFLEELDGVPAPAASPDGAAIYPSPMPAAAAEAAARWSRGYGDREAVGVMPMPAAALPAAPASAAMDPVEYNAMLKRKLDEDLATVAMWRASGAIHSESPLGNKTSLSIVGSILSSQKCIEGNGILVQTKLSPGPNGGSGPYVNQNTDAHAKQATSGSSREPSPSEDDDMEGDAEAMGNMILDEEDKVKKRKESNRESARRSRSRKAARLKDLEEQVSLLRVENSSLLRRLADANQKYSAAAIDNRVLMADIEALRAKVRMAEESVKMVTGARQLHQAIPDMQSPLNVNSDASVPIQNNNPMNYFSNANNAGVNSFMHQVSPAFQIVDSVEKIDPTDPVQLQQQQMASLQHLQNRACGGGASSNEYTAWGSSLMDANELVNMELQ
The assay is described as follows: protein-binding microarray (RPBM); PBS, 2% BSA, 51.3 ng/ul salmon testes DNA, 50 uM zinc acetate, 200 nM TF, 25 C, 1 h; high values mean tight binding. The settings on record: protein: recombinant; tags: N-terminal polyhistidine and DsRed monomer fusion (pET32a); chain copies: 2; label: CyDye5-dUTP incorporated in the synthesized complementary strand; 3' TTTTT single-stranded linker to array surface; dsDNA, one strand shown. The procedure, abridged:
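The binding signal is fluorescence intensity per array feature (arbitrary units). Readings came from an Axon 4000B scanner after a washed, 2% BSA-blocked, double-stranded custom Agilent array had been incubated for 1 h at 25 °C with 200 nM protein and 50 µM zinc acetate. The protein was a Ni–NTA-purified transcription factor fused N-terminally to polyhistidine and DsRed, expressed in E. coli BL21-CodonPlus.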
Turning to “CACATTGAGTCAGCTGCCACGTCGGATAAAACCGGAGTCACGGAGTCACCTAGTGCAG”, the binding signal was 15000 fluorescence intensity (a.u.). Regarding “GCGGCGGTGTCTCGCGCCGCCAGCCTACAAATGGGGAGAGCGGAGTCACCTAGTGCAG”, the binding signal is 40300 fluorescence intensity (a.u.). As for “GAGAAGAAGGCCACCTCACCACTAAAGGAGGAGGAGGAGGCGGAGTCACCTAGTGCAG”, the binding signal is 43500 fluorescence intensity (a.u.). With “TGGGGCCCACATCCCGCACCACTCGGATTCGGATTTCCTCCGGAGTCACCTAGTGCAG” the figure was 52200 fluorescence intensity (a.u.); with “AAGTTTGGCTGTATTTATTCCACACCATAATTGAAAGTTTCGGAGTCACCTAGTGCAG”, 3160 fluorescence intensity (a.u.).

Take “AACTATAGATCCAAGTGAGGAAGCTATATTCCCAAATTTTCGGAGTCACCTAGTGCAG”: the binding signal is 46000 fluorescence intensity (a.u.). Take “GAGGCCGGGGTCGGGGCGAGCGAGGCGAGAGGGGAGGAGGCGGAGTCACCTAGTGCAG”: the binding signal was 4480 fluorescence intensity (a.u.). To “ATAACCTAATATAAAGTTCGCTCATATGAAAATTTAAACTCGGAGTCACCTAGTGCAG” belongs 51600 fluorescence intensity (a.u.); to “TGGAGCTAGTCAAGTAGACAGATCATACTATTCCCCAATTCGGAGTCACCTAGTGCAG”, 4150 fluorescence intensity (a.u.); to “ACACCATGCGTATGATGCAATACCTATTGACTCCATTGAACGGAGTCACCTAGTGCAG”, 3380 fluorescence intensity (a.u.).

“CCAGTACATTTTGTACTACTACTTCGAACGGGCATGGTCGCGGAGTCACCTAGTGCAG”: the binding signal is 29700 fluorescence intensity (a.u.). Consider “CGTCCACGTCCATCTCCGCCGCTGACAGCACCAGCTCTTCCGGAGTCACCTAGTGCAG”, for which the binding signal was 5020 fluorescence intensity (a.u.).

Regarding “AGATGGGAAATAAAGGGTGGTGACATGGCACACTGACATGCGGAGTCACCTAGTGCAG”, the binding signal is 10800 fluorescence intensity (a.u.).

With “TCGTCGCACGACCAGACCAGCAGCACCAACTCCCTTTCTGCGGAGTCACCTAGTGCAG”, the binding signal was 3160 fluorescence intensity (a.u.). To “ATGTTTAGTTCCACGTCAAAATTGGAAGTTTGAAGAAATTCGGAGTCACCTAGTGCAG” belongs 3980 fluorescence intensity (a.u.); to “TACAGCGTCATTGCAAGAATGGTGACGGGGTTTGAGGTTGCGGAGTCACCTAGTGCAG”, 6110 fluorescence intensity (a.u.). With “GCAACCACCGTGACGCCGCCGCGCGCCCACTGGAACACGTCGGAGTCACCTAGTGCAG” the figure was 5010 fluorescence intensity (a.u.); with “AAATTTAAGAATTTTCGGATGCACTTAAAGAAGGACAAGTCGGAGTCACCTAGTGCAG”, 11000 fluorescence intensity (a.u.).

Turning to “CTCCTAGCAGCAACAGGGCCACGTTTGCTCTGCGAACAGGCGGAGTCACCTAGTGCAG”, the binding signal was 4590 fluorescence intensity (a.u.). Turning to “TACTGTAGCACCACATTGTCAATCATGGCGCAATTATGCTCGGAGTCACCTAGTGCAG”, the binding signal is 12900 fluorescence intensity (a.u.). With “GAAAGGGATGGCTCACTTGAAACGTACTGCTCCCTGCCCCCGGAGTCACCTAGTGCAG” the figure was 3160 fluorescence intensity (a.u.). Regarding “CACATAAATAATAATAAAATGTGGGACCCACGTGGGCCCCCGGAGTCACCTAGTGCAG”, the binding signal was 10400 fluorescence intensity (a.u.).

In the case of “CATATATGCCCATCACCCCAATAAGAGTTCCGAATTAGATCGGAGTCACCTAGTGCAG”, the binding signal was 3560 fluorescence intensity (a.u.). To “TTAGCTGGGATGAATTGGGAATGGCTGATGATTCATTGCTCGGAGTCACCTAGTGCAG” belongs 3790 fluorescence intensity (a.u.). On to “CTCTTCAGGGAACAGAATCAAATCAGCATTTTAACTAACTCGGAGTCACCTAGTGCAG”, for which the binding signal is 40100 fluorescence intensity (a.u.).

As to “TCTCCTCTCGCTCTCGCCATCTCGCCGCCGGCCTCCTCCACGGAGTCACCTAGTGCAG”, the binding signal was 3240 fluorescence intensity (a.u.). Turning to “GGCTTAAAAGATTCGTTTCATAATTTACACGCAAACTGTACGGAGTCACCTAGTGCAG”, the binding signal is 3890 fluorescence intensity (a.u.). As for “CGTGTGTAACTTTGGAACCTGCCACGGGAGAGCGAATTCCCGGAGTCACCTAGTGCAG”, the binding signal was 25500 fluorescence intensity (a.u.). As to “GCACCAGCCAGTCAGCCCACCATTTCAAACGCCACACTCACGGAGTCACCTAGTGCAG”, the binding signal was 60800 fluorescence intensity (a.u.). To “GTGAGAACTGAGAGGAGCGTCGGAAGAAGACCGGAAGAAGCGGAGTCACCTAGTGCAG” belongs 4580 fluorescence intensity (a.u.); to “ATCCGGTTTTATCCGACGTGGCGGCTGAGTCGGCGCGGGACGGAGTCACCTAGTGCAG”, 30700 fluorescence intensity (a.u.). As for “TTCCCAAAAGGAGGCCCAATGAGAACTTGTATAGTCCTATCGGAGTCACCTAGTGCAG”, the binding signal was 19500 fluorescence intensity (a.u.).

Consider “TGGATATTTTCTACCCCTGGACCCAGCTGTCAGATCCAACCGGAGTCACCTAGTGCAG”, for which the binding signal is 3250 fluorescence intensity (a.u.). With “CAAAGCGGCCCAACAATGAACACGTCACTTGTATTCACTACGGAGTCACCTAGTGCAG” the figure was 7510 fluorescence intensity (a.u.).

Turning to “CTCCCTTCCCTTCCCTTCCTCTCGCCGAACCAACGCGGAACGGAGTCACCTAGTGCAG”, the binding signal was 3360 fluorescence intensity (a.u.).

For “AAATAACAAAATTACAAGTTTAACATAAATATGTAATCACCGGAGTCACCTAGTGCAG”, the binding signal is 21200 fluorescence intensity (a.u.). To “GAGGGTTTTAATTACTCACTGACATGTAGGGTCACGGGGTCGGAGTCACCTAGTGCAG” belongs 4390 fluorescence intensity (a.u.). For the sequence “CGCATCCCGGCCCATCCGCCTCGTCAGCGGCGGCGCACCACGGAGTCACCTAGTGCAG”, the binding signal is 10800 fluorescence intensity (a.u.). On to “ACCAACGGCCCGAGTCCGACACACGTCTCACGCACGAGCACGGAGTCACCTAGTGCAG”, for which the binding signal was 3910 fluorescence intensity (a.u.).

With “TGCCACGTCAGCGAAAACCACCATCTAAACCACCGCCATGCGGAGTCACCTAGTGCAG”, the binding signal is 7960 fluorescence intensity (a.u.). For the sequence “GTCCCTATCACATCGGATGTTTGAACAAAACAGAATATACCGGAGTCACCTAGTGCAG”, the binding signal was 45600 fluorescence intensity (a.u.). With “TCCCCAAGTCAGTCAATGCCATCACTGTCATCTGCTCTCACGGAGTCACCTAGTGCAG” the figure was 3200 fluorescence intensity (a.u.).

Take “AACCAGTCGCCGCTCGCCACGTGGCACCCTCCACCTCCCTCGGAGTCACCTAGTGCAG”: the binding signal is 50500 fluorescence intensity (a.u.). With “ATATCGACTACACACTGTTCTTGGCTACATCGATTGATTGCGGAGTCACCTAGTGCAG” the figure was 4840 fluorescence intensity (a.u.); with “CATTGCTTTGTTTGATCTTGTGTGCCAATAATTGATGAAACGGAGTCACCTAGTGCAG”, 55900 fluorescence intensity (a.u.); with “CGCGGCAGATCCGCTGGTTGTGGCGGCGTCAGCGGTAGCCCGGAGTCACCTAGTGCAG”, 4030 fluorescence intensity (a.u.). To “ACCGCCATGTAGGTGCCACGTCATCGCCACGTGGAACGAACGGAGTCACCTAGTGCAG” belongs 32700 fluorescence intensity (a.u.). Consider “TTTTCTATCACATCGTTTTAATTTCAATCAAACTTCCAATCGGAGTCACCTAGTGCAG”, for which the binding signal is 45300 fluorescence intensity (a.u.). With “ACTTACACAGTAATTACACCTCACTTACACCCGCTTACACCGGAGTCACCTAGTGCAG” the figure was 5410 fluorescence intensity (a.u.); with “ACCCGCGCGCCGGCCGCGTCATCGACGACATCGTGCGTACCGGAGTCACCTAGTGCAG”, 3920 fluorescence intensity (a.u.).

On to “ATGTCGCTGTGGCTCATCCGGCCCAAGCCCATTTCCCCACCGGAGTCACCTAGTGCAG”, for which the binding signal is 29500 fluorescence intensity (a.u.).

As to “AAGATCTGTATGCCTCATGAGGGTTGGTGTGTAATACTCCCGGAGTCACCTAGTGCAG”, the binding signal is 3890 fluorescence intensity (a.u.). For “CAATTCTACAATATGCCACTGAGTTTACCAAGTTATACAACGGAGTCACCTAGTGCAG”, the binding signal is 4020 fluorescence intensity (a.u.). Consider “CTAATTGAAATCACAAATGCTGAGTTGCTGACATGCACCACGGAGTCACCTAGTGCAG”, for which the binding signal was 4570 fluorescence intensity (a.u.). As to “AAAGATCAGAGAGACTACTAATCCGGTTTATTTACTGGCACGGAGTCACCTAGTGCAG”, the binding signal is 44100 fluorescence intensity (a.u.).

Take “CCGCTCGTCGATTAGCCGGCCACGCCTCCCGCTCGTGAAGCGGAGTCACCTAGTGCAG”: the binding signal is 3680 fluorescence intensity (a.u.).

Regarding “GCAATGCATTTCAAATTCAGGACCCCATAGAGAAATCAACCGGAGTCACCTAGTGCAG”, the binding signal is 29200 fluorescence intensity (a.u.).
